From PubChem BioAssay
Values without a mark were called inactive. Active and inactive are the calls of the source. Unless noted, no stated cut-off is given here; in the data, active means inhibition above about 25%; inactive means the rest.

Target: Nuclear receptor coactivator 1 (Homo sapiens) (UniProt Q15788)
Assay: NCOA1 GAL4-fusion reporter inhibition – cell-based, luminescence, quadruplicate, confirmation (AID 588820;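 active means mean inhibition above 46.68%, the untreated control wells mean plus 3 SD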;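 further: 0% = DMSO wells and 100% = gossypol 36 µM treated wells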)
Conditions: HEK293 GAL4-SRC1 luciferase reporter, at 3.6 µM, active compounds read high

Sequence of Nuclear receptor coactivator 1 (Homo sapiens) (Q15788 whole entry, looked up, the tested form may be a part): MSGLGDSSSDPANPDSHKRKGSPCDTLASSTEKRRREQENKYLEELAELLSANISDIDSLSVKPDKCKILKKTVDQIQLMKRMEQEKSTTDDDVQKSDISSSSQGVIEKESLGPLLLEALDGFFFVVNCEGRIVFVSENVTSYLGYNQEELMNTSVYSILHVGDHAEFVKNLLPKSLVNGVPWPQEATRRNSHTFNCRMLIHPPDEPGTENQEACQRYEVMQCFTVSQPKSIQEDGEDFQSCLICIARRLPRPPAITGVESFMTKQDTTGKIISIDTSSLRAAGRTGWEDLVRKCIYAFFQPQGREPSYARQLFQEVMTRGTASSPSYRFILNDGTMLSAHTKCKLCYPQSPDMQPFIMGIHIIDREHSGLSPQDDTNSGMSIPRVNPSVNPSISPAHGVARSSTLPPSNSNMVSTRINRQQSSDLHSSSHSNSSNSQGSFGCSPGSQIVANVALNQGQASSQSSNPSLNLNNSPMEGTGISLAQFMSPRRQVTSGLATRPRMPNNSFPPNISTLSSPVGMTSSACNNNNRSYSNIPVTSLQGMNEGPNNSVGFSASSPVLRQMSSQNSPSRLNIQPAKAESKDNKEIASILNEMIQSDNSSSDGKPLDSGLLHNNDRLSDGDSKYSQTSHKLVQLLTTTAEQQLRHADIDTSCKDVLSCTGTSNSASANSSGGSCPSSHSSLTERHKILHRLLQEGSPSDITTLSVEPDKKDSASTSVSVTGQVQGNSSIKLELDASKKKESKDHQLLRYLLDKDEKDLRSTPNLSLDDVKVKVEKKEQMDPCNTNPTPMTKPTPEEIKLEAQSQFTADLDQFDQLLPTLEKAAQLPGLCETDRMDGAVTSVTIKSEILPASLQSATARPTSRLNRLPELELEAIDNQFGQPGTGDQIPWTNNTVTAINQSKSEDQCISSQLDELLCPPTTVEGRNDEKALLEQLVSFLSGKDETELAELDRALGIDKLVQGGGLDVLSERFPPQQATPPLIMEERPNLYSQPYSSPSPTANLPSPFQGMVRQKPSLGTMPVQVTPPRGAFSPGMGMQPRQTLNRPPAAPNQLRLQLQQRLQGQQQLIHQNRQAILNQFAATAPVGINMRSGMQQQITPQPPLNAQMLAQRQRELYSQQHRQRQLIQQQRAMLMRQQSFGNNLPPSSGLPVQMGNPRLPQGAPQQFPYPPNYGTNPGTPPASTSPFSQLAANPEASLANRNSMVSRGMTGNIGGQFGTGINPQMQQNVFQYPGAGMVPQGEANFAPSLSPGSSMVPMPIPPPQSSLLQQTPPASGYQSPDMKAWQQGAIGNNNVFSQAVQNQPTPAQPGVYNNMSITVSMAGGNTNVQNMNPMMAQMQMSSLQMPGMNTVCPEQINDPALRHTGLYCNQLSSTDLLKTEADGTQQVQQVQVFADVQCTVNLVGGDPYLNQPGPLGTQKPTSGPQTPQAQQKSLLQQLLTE

Row | SMILES | inhibition [%]
1 | COc1ccc(-n2c(NNC(C)=O)nc3sc4c(c3c2=O)CCCC4)cc1 | 23.4
2 | CCOc1cc(/C=N/Nc2nc3ccccc3[nH]2)cc(Br)c1OCC(=O)N(C)C | -9.77
3 | CS(=O)(=O)Nc1cccc(NC(=O)C2Cc3c(-c4ccco4)ccnc3O2)c1 (stereo not given) | 22.6
4 | COc1cc(NC(=O)c2cccc3c(-c4cnn(C)c4)coc23)cc(OC)c1OC | -26.3
5 | O=[N+]([O-])c1ccc(CSc2ccc(S(=O)(=O)N3CCOCC3)cn2)cc1 | -7.09
6 | Cc1nn(-c2ccccc2)c(N2CCCC2)c1/C=N/NC(=O)c1cc(-c2cccnc2)nc2ccccc12 | -42.9
7 | Cc1cccc(C(C)C)c1-n1nnnc1-c1ccccc1 | -4.66
8 | CCc1ccc(NC(=O)C2CCN(S(=O)(=O)c3ccc4c(c3)CC(C)N4C(C)=O)CC2)cc1 (stereo not given) | -7.12
9 | COc1cccc(/C=N/NC(=O)CSc2ccccc2C)c1O | -0.52
10 | Cc1ccc(NC(=O)c2cc(=O)c3ccccc3o2)cc1S(=O)(=O)N1CCCCC1 | -9.96
11 | C[C@H](N)c1nnc(SCC(N)=O)o1 | -1.81
12 | CCC(Oc1ccccc1)C(=O)Nc1cc(C(F)(F)F)ccc1N1CCOCC1 (stereo not given) | 10.6
13 | CCN1CCN(c2ccc(S(=O)(=O)N3CCCCC3)cc2NC(=O)/C=C/c2cc(OC)ccc2OC)CC1 | -0.69
14 | Cc1nc(N/N=C/c2ccc(O)cc2O)cc(N2CCOCC2)n1 | -26.5
15 | COc1cc2c3c([nH]c2cc1F)C(=O)NCC3 | 19.2
16 | COc1ccc(N2CCN(C(=O)c3oc4ccccc4c3NC(=O)CCc3cc(OC)no3)CC2)cc1 | 1.78
17 | Cn1c(=O)c([N+](=O)[O-])c(NCCc2ccccc2)c2ccccc21 | 4.22
18 | O=S(=O)(c1cccc(C(F)(F)F)c1)N1c2ccccc2-n2cccc2C1c1cccnc1 (stereo not given) | 12.9
19 | CC[C@H](C)[C@H](NC(N)=O)C(=O)NCCc1ccc(OC)c(OC)c1 | -11
20 | Cc1cc(=O)oc2cc(OCc3ccc(C(=O)N4CCN(c5ccc([N+](=O)[O-])cc5)CC4)cc3)ccc12 | 10.5

Row | SMILES | inhibition [%]
21 | O=C(NC1CC(=O)N(c2ccccc2)C1)C1CC1 (stereo not given) | -3.45
22 | COc1ccc(C2CC(c3ccc(Br)cc3)=NN2C(=O)CSC2=NCCS2)cc1 (stereo not given) | 7.19
23 | CCOC(=O)N1CCN(C2=Nc3cccc4cccc2c34)CC1 | -13.8
24 | O=C1NC(=S)N/C1=C/c1ccc2c(c1)OCO2 | 10.2
25 | COc1ccc(/C=N/Nc2nc3ccccc3[nH]2)c(OC)c1OC | -27.8
26 | c1ccc2c(c1)ccc1ncccc12 | 1.02
27 | Cc1ccc(CNc2nc(-c3cccs3)nc3ccccc23)cc1 | -2.3
28 | COc1cc(C(=O)O)cc(NC(=O)c2ccco2)c1OC | -9.74
29 | O=C1CCC/C1=c1\s/c(=C/c2cccnc2)c(=O)n1-c1ccccc1 | 25.6
30 | CCC(C)OC(=O)C[N+](C)(C)CCOC1CC2CCC1(C)C2(C)C (stereo not given) | 5.52
31 | CC(=O)C1=C(C)NC2=C(C(=O)CC(C)(C)C2)C1C (stereo not given) | 28
32 | Cc1ccc(S(=O)(=O)N2CCN(c3ncnc4sccc34)CC2)cc1C | -1.32
33 | COc1ccc(CN2CCN(C(=O)c3cc(-c4cccnc4)nc4ccc(Cl)cc34)CC2)c(OC)c1OC | -29.8
34 | Cc1ccc2cc3cc(C(=O)NCc4ccco4)oc3nc2c1 | -10
35 | O=C1CC(N2CCN(Cc3ccccc3)CC2)C(=O)N1 (stereo not given) | -10.4
36 | COc1ccc(C(=O)Nc2ccc(Cl)c(S(=O)(=O)N3CCOCC3)c2)cc1 | -18.1
37 | CCCc1cc(=O)oc2c(C)c(O[C@@H]3O[C@H](CO)[C@@H](O)[C@H](O)[C@H]3O)ccc12 | -6.26
38 | CCOc1ccc(NC(=O)NCCCSC2CCCCC2)cc1 | -7.9
39 | COCCn1c(C)cc(/C=C2/NC(=O)N(c3cccc(Cl)c3)C2=O)c1C | -34.5
40 | O=C(Nc1ccncc1)c1ccc(Cl)c(S(=O)(=O)N2CCc3ccccc32)c1 | -6.49

System: not listed separately
Assay: repression of VP16-driven luciferase reporter – cell-based, luminescence, high throughput, counter-screen for SRC1 inhibitor project (AID 588824)
Conditions: cell-based VP16 transactivation luciferase luminescence; at 3.6 µM; active compounds read high

Row | SMILES | inhibition
41 | COc1ccc(-n2c(NNC(C)=O)nc3sc4c(c3c2=O)CCCC4)cc1 | 31.6% (active)
42 | CCOc1cc(/C=N/Nc2nc3ccccc3[nH]2)cc(Br)c1OCC(=O)N(C)C | -3.09%
43 | CS(=O)(=O)Nc1cccc(NC(=O)C2Cc3c(-c4ccco4)ccnc3O2)c1 (stereo not given) | 14.9%
44 | COc1cc(NC(=O)c2cccc3c(-c4cnn(C)c4)coc23)cc(OC)c1OC | -0.35%
45 | O=[N+]([O-])c1ccc(CSc2ccc(S(=O)(=O)N3CCOCC3)cn2)cc1 | 0.46%
46 | Cc1nn(-c2ccccc2)c(N2CCCC2)c1/C=N/NC(=O)c1cc(-c2cccnc2)nc2ccccc12 | -7.83%
47 | Cc1cccc(C(C)C)c1-n1nnnc1-c1ccccc1 | 13.5%
48 | CCc1ccc(NC(=O)C2CCN(S(=O)(=O)c3ccc4c(c3)CC(C)N4C(C)=O)CC2)cc1 (stereo not given) | 12.7%
49 | COc1cccc(/C=N/NC(=O)CSc2ccccc2C)c1O | 6.05%
50 | Cc1ccc(NC(=O)c2cc(=O)c3ccccc3o2)cc1S(=O)(=O)N1CCCCC1 | 7.05%
51 | C[C@H](N)c1nnc(SCC(N)=O)o1 | -12.9%
52 | CCC(Oc1ccccc1)C(=O)Nc1cc(C(F)(F)F)ccc1N1CCOCC1 (stereo not given) | 1.21%
53 | CCN1CCN(c2ccc(S(=O)(=O)N3CCCCC3)cc2NC(=O)/C=C/c2cc(OC)ccc2OC)CC1 | 7.17%
54 | Cc1nc(N/N=C/c2ccc(O)cc2O)cc(N2CCOCC2)n1 | -14.6%
55 | COc1cc2c3c([nH]c2cc1F)C(=O)NCC3 | 14.9%
56 | COc1ccc(N2CCN(C(=O)c3oc4ccccc4c3NC(=O)CCc3cc(OC)no3)CC2)cc1 | -3.04%
57 | Cn1c(=O)c([N+](=O)[O-])c(NCCc2ccccc2)c2ccccc21 | 4.74%
58 | O=S(=O)(c1cccc(C(F)(F)F)c1)N1c2ccccc2-n2cccc2C1c1cccnc1 (stereo not given) | 17.7%
59 | CC[C@H](C)[C@H](NC(N)=O)C(=O)NCCc1ccc(OC)c(OC)c1 | -10.9%
60 | Cc1cc(=O)oc2cc(OCc3ccc(C(=O)N4CCN(c5ccc([N+](=O)[O-])cc5)CC4)cc3)ccc12 | -3.02%

Row | SMILES | inhibition
61 | O=C(NC1CC(=O)N(c2ccccc2)C1)C1CC1 (stereo not given) | -9.3%
62 | COc1ccc(C2CC(c3ccc(Br)cc3)=NN2C(=O)CSC2=NCCS2)cc1 (stereo not given) | 10.6%
63 | CCOC(=O)N1CCN(C2=Nc3cccc4cccc2c34)CC1 | -0.04%
64 | O=C1NC(=S)N/C1=C/c1ccc2c(c1)OCO2 | 16.3%
65 | COc1ccc(/C=N/Nc2nc3ccccc3[nH]2)c(OC)c1OC | -23%
66 | c1ccc2c(c1)ccc1ncccc12 | 6.62%
67 | Cc1ccc(CNc2nc(-c3cccs3)nc3ccccc23)cc1 | 14.8%
68 | COc1cc(C(=O)O)cc(NC(=O)c2ccco2)c1OC | 2.33%
69 | O=C1CCC/C1=c1\s/c(=C/c2cccnc2)c(=O)n1-c1ccccc1 | 17.8%
70 | CCC(C)OC(=O)C[N+](C)(C)CCOC1CC2CCC1(C)C2(C)C (stereo not given) | 2.28%
71 | CC(=O)C1=C(C)NC2=C(C(=O)CC(C)(C)C2)C1C (stereo not given) | 15.6%
72 | Cc1ccc(S(=O)(=O)N2CCN(c3ncnc4sccc34)CC2)cc1C | 21.7%
73 | COc1ccc(CN2CCN(C(=O)c3cc(-c4cccnc4)nc4ccc(Cl)cc34)CC2)c(OC)c1OC | -6.25%
74 | Cc1ccc2cc3cc(C(=O)NCc4ccco4)oc3nc2c1 | 36% (active)
75 | O=C1CC(N2CCN(Cc3ccccc3)CC2)C(=O)N1 (stereo not given) | -10.1%
76 | COc1ccc(C(=O)Nc2ccc(Cl)c(S(=O)(=O)N3CCOCC3)c2)cc1 | 1.15%
77 | CCCc1cc(=O)oc2c(C)c(O[C@@H]3O[C@H](CO)[C@@H](O)[C@H](O)[C@H]3O)ccc12 | -0.67%
78 | CCOc1ccc(NC(=O)NCCCSC2CCCCC2)cc1 | -11.4%
79 | COCCn1c(C)cc(/C=C2/NC(=O)N(c3cccc(Cl)c3)C2=O)c1C | -40.5%
80 | O=C(Nc1ccncc1)c1ccc(Cl)c(S(=O)(=O)N2CCc3ccccc32)c1 | 36.8% (active)
